In the library only some 2.3% were active in any assay of this set; here they are far more common.
697 NFkB inh: lowers PMA/ionomycin-induced NF-kB signal in 697 B cells; actives 0.33% (n = 330,000); AID 435022; inhibition, % at 4 µM; 697 B-cell NF-kB luciferase reporter, 16 h; in the data active = inhibition above about 35%
TRPM1 prom inh: MITF TRPM1 promoter inhibition in SK-MEL-5 cells; SK-MEL-5 TRPM1 promoter luciferase, 24 h; inhibition, % at 12.5 µM; actives 0.83% (n = 330,000);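 active = mean inhibition across replicates of 60% or more, whatever share of single replicates reaches that level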
Jurkat NFkB inh: inhibitors of the PMA/ionomycin-induced NF-kB reporter in Jurkat cells. inhibition, % at 4 µM. PMA/ionomycin-induced NF-kB luciferase reporter, luminescence. actives 0.53% (n = 330,000); in the data active = inhibition above about 50%
Gli-Sufu antag: antagonists of Gli-Sufu signaling | Sufu-KO-LIGHT fibroblasts, Gli luciferase reporter luminescence | inhibition, % at 5 µM | actives 0.74% (n = 340,000);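 active = inhibition above about 55%, limit read from the data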
EBV LMP1 NFkB: Epstein-Barr LMP1 NF-kappaB reporter inhibition | LMP1-induced NF-kappaB luciferase reporter cells, luminescence | inhibition, % at 12.5 µM | actives 0.69% (n = 350,000); in the data active = inhibition above about 41%
Shn3 inh set2: inhibitors of Schnurri-3 3'UTR reporter in osteoblasts | Clone20 osteoblast Shn3 3'UTR firefly luciferase, 24 h | AID 588674 | inhibition, % at 12.5 µM | actives 0.52% (n = 360,000);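 active = mean inhibition of at least 75% with every replicate also reaching 75%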
Numbers stand for hits; i = inactive; ? = inconclusive; nt = no result shown; ! = not confirmed by another sample.

SMILES	697 NFkB inh	TRPM1 prom inh	Jurkat NFkB inh	Gli-Sufu antag	EBV LMP1 NFkB	Shn3 inh set2
Cn1nc([N+](=O)[O-])nc1S(C)(=O)=O	i	72	i	i	i	i
CCN(CC)C(=O)[C@H]1C[C@H](CC(=O)NCC23CC4CC(CC(C4)C2)C3)C(=O)N2CCc3c([nH]c4ccc(Cl)cc34)[C@]12C	i	i	nt	i	i	i
O=C(CN1CCOCC1)Nc1ncc(Cc2cccc3ccccc23)s1	i	i	i	i	i	i
COCCNC(=O)C(=O)NCC1CCCN1S(=O)(=O)c1cccs1 (configuration not stated)	nt	nt	nt	nt	i	i
O=C(Nc1ccc2c(c1)OCO2)Nc1ccc2c(c1)OCO2	i	i	i	i	i	i
O=C(CC1C[C@H](C(=O)N2CCCCC2)[C@@]2(CCc3ccccc3)c3[nH]c4ccccc4c3CCN2C1=O)NCCc1ccccn1 (some centres not stated)	nt	i	nt	i	69	i
Cc1nn2c(nc(N3CCOCC3)c3ccccc32)c1C=C(C#N)C#N	i	i	i	i	i	i
FC(F)(F)c1cnc(/C=C/Nc2ccccc2Cl)c(Cl)c1	i	i	i	i	i	i
c1ccc2c(c1)OCCOCCOCCOCCOCCOc1ccccc1OCCOCCOCCO2	i	i	i	i	i	85.7
CNc1nc2cc([N+](=O)[O-])c([N+](=O)[O-])cc2nc1NC	nt	i	nt	84	i	i
CSc1ncc(CN2CCCC(C(=O)c3ccc(C(C)(C)C)cc3)C2)cn1 (configuration not stated)	i	i	i	i	i	i
O=C1c2cccnc2C(=O)N1Cc1ccc(F)cc1S(=O)(=O)NCc1ccco1	i	i	i	i	72	i
CCCc1nc2c(=O)n(C)c(=O)nc-2n(C)n1	nt	104	nt	59	90	97
O=[N+]([O-])c1cccc(C=NNc2ccc3ccccc3n2)c1O	nt	79	nt	i	i	i
CSC(=N/N=C(\N)c1cnccn1)SC	i	i	i	i	42.8	i
CC(=NNC(=S)N1CCCCC1)c1cccc(C)n1	nt	i	nt	i	68.6	i
CCOc1ccc(S(=O)(=O)N/N=C2/CCCC(=O)C2)cc1	i	i	i	i	i	i
O=C(NC1CCCCC1)C12CC3CC(C1)CC(n1cncn1)(C3)C2	i	i	i	i	77.6	i
CCCCCc1cc(=O)oc2c(C(CCN3CCCC(C)C3)c3ccc4c(c3)OCO4)c(OC)cc(OC)c12 (configuration not stated)	i	i	i	i	i	i
CCCn1c(SCC(=O)NC(C)C)nc2sc3c(c2c1=O)CCC3	i	i	i	i	i	i
COc1ccc(Oc2ccc(/C=C/C(=O)c3ccc(O)cc3)cc2[N+](=O)[O-])cc1	i	81.5	i	i	i	i
Cc1csc(CNC(=O)c2ccc(OC3CCN(CCc4ccccc4)CC3)cc2)n1	i	i	i	i	i	i
Cc1ccc(S(=O)(=O)N2CCN(C(C)C(=O)N3CCCc4ccccc43)CC2)cc1 (configuration not stated)	i	i	i	i	i	i
Cc1cc(SCC(=O)N/N=C/c2ccccc2C(=O)O)c(C)cc1Br	i	i	i	i	i	i
O=C(N/N=C/c1ccc2ncccc2c1)c1ccco1	i	i	i	i	47.7	i
SMILES	697 NFkB inh	TRPM1 prom inh	Jurkat NFkB inh	Gli-Sufu antag	EBV LMP1 NFkB	Shn3 inh set2
COc1ccc(NC(=O)CN(c2ccc([N+](=O)[O-])cc2)S(=O)(=O)c2ccccc2)c(OC)c1	i	i	i	i	i	i
CCOc1ccccc1N(CC(=O)N1CCCC1)S(C)(=O)=O	i	i	i	i	49	i
COc1ccc(OCCCC(=O)Nc2cc(S(=O)(=O)N3CCCCC3)ccc2OC)cc1	i	i	i	i	i	i
CN(C)c1ccc(C=c2c3ccccc3n3c2cc(-c2ccccc2)[n+]3C)cc1	nt	94.8	nt	86.1	i	?
CCCSc1nc2cc(S(=O)(=O)N3CCOCC3)ccc2n1CC	i	i	i	i	67.5	i
O=C(Nc1nc2cc3c(cc2s1)OCO3)C1CC1	i	i	i	i	i	i
NC(=O)c1ccc(N2CCN(S(=O)(=O)c3ccccc3)CC2)c([N+](=O)[O-])c1	i	i	i	56.5	i	i
CCC(=O)OCOc1ccc(/C=C2/CCC(CN(C)C)C2=O)cc1 (configuration not stated)	nt	66.9	nt	i	i	i
Cn1c(C(=O)NCCN2CCCCCC2)cc2c(=O)n(C)c3ccccc3c21	i	i	i	i	i	i
O=C(Nc1ccc(Cl)c(S(=O)(=O)N2CCOCC2)c1)c1cccs1	i	i	i	i	i	i
Cc1ccc(C(=O)Nc2nc(-c3ccccn3)cs2)cc1S(=O)(=O)N1CCOCC1	i	i	i	i	i	90.1
O=C1C=C(Nc2cccc3cccnc23)c2ccccc2C1=O	i	80.1	i	i	i	i
CSc1ccc2c(c1)C(N1CCN(C)CC1)Cc1ccccc1S2 (configuration not stated)	i	i	i	i	89!	i
COCCCNC(=O)c1ccc2c3c(onc13)-c1ccccc1C2=O	i	82.7	i	i	i	i
O=C(c1ccc(-n2cccn2)cc1)N1CCc2c([nH]c3ccccc23)C1c1ccccn1 (configuration not stated)	i	i	i	i	i	nt
N#Cc1cc2c(nc1SC1CC(=O)N(c3ccccc3)C1=O)CCC2 (configuration not stated)	nt	65.3	nt	i	51.8	i
CC1CN(c2cc(=O)n(-c3ccccc3)c(=O)[nH]2)CC(C)O1 (configuration not stated)	i	i	i	i	60.6	i
Oc1ccc(Nc2nc(N3CCCC3)c3ccccc3n2)cc1	i	i	i	58	i	i
CC(C)(C)n1nnnc1C(c1ccc(C(F)(F)F)cc1)N(Cc1ccccc1)Cc1ccco1 (configuration not stated)	i	i	i	i	i	87.5
CC(=O)N1c2ccc(S(=O)(=O)N3CCC(C(=O)Nc4cccc(Cl)c4)CC3)cc2CC1C (configuration not stated)	i	i	i	73	i	89
Cc1ccc2ccc[n+](Cc3ccccc3)c2c1	i	i	i	i	i	i
CN(C)c1nc(C=C(C#N)C#N)c(Cl)n1-c1ccc(F)cc1	nt	100.8	nt	i	i	97.5

Source: PubChem (several laboratories)
